Source: PubChem
HP1b binding inh: inhibitors of HP1-beta chromodomain binding to methylated histone tails; P83916; AlphaScreen HP1-beta / biotin-H3K9me3 peptide binding; Potency, µM (titrated, usually from 114 µM), for the others: top-dose activity change, negative = inhibition, hits mostly inhibitors; 0.56% of 390,000 active; further: potency means the concentration at half of the fitted maximal effect; nearly all actives have a fitted effect of over 70% in size
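HP1-beta protein (50 nM final) preincubated 30 min at room temperature with biotinylated H3(1-18)K9me3 peptide (50 nM) in PBS pH 7.4, 0.01% Tween-20, then compound added for 30 min. AlphaScreen streptavidin donor/nickel chelate acceptor beads (10 ug/mL final), 30 min dark, luminescence read.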
JMJD2A Tudor inh: JMJD2A Tudor domain (human) inhibition; O75164; AlphaScreen JMJD2A-Tudor / H3K4me3 peptide binding; Potency, µM (series often up to 114 µM), for inactives: at the highest dose activity change, negative = inhibition, actives largely listed as inhibitors; 4.4% of 390,000 active; AID 504339; further: potency means the concentration at half of the fitted maximal effect; on the % scale 0 is the no-effect control and ±100 the full control effect; nearly all actives have a fitted effect of over 50% in size
Target sequence (O75164 whole entry, looked up, the tested form may be a part): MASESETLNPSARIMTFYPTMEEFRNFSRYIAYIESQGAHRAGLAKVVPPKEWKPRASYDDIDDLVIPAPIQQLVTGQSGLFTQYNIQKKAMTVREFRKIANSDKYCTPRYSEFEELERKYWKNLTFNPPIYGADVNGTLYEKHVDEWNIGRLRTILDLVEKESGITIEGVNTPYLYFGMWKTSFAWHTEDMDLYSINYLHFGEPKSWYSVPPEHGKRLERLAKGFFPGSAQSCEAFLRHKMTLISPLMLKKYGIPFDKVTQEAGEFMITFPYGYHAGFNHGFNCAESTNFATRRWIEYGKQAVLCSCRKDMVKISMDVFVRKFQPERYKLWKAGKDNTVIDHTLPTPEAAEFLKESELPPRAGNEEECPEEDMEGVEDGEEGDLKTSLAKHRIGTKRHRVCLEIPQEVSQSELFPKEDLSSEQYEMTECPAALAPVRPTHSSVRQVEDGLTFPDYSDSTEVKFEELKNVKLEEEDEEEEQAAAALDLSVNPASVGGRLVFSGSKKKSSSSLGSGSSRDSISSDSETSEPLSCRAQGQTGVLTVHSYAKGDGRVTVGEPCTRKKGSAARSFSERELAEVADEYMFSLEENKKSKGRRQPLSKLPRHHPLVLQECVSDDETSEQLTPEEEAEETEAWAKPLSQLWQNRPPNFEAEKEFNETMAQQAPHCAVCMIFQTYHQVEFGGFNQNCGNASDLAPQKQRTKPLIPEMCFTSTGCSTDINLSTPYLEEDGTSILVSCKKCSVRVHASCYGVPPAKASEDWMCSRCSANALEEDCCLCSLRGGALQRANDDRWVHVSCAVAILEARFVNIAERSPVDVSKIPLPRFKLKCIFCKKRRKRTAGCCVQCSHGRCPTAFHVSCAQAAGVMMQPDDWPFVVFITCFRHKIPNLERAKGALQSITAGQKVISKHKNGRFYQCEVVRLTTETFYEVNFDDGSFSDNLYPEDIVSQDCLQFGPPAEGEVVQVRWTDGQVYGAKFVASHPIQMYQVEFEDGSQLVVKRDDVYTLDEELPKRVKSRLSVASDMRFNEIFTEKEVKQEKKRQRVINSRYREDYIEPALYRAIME
Six1-Eya2 inh: Six1/Eya2 interaction inhibition. Q15475+O00167. AlphaScreen GST-Six1/His-Eya2 binding, biochemical; stronger effect = lower value. 0.56% of 360,000 active. activity change, % (concentration not given with the values); in the data active means activity change below about -65%; inconclusive means mostly about -30% to -63%; further: on the % scale 0 is the no-effect control and ±100 the full control effect
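AlphaScreen with GST-Six1 and His-Eya2 (5X mix: 250 nM and 500 nM), glutathione donor and nickel acceptor beads; buffer 50 mM Tris pH 8.0, 300 mM NaCl, 1 mM TCEP; 1 h at 37 C in the dark.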
BAZ2B block: blocks human BAZ2B; Q9UIF8; AlphaScreen BAZ2B-H3K14Ac peptide displacement; Potency, µM (doses to about 114 µM), for inactives: top-dose activity change, negative = inhibition, usual class: inhibitors; 4.4% of 360,000 active; AID 504333; further: potency means the concentration at half of the fitted maximal effect; on the % scale 0 is the no-effect control and ±100 the full control effect; nearly all actives have a fitted effect of over 60% in size
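Compounds, titrated to a top concentration of 110 uM, were incubated 30 min at room temperature with preformed BAZ2B/acetyl-K14 H3 peptide complex (50 nM each). Proximity signal was measured by AlphaScreen after 20 min with beads.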
CtBP-E1A blk: blocks the CtBP interaction with E1A; AlphaScreen GST-E1A/His-CtBP binding, 1536-well; stronger effect = lower value; activity change, % (test concentration not listed); 0.49% of 340,000 active; in the data active means activity change below about -65%; inconclusive means mostly about -30% to -63%; further: on the % scale 0 is the no-effect control and ±100 the full control effect
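Homogeneous bead-based format: GST-tagged E1A captured on glutathione donor beads, His-tagged CtBP on nickel acceptor beads; compounds precede bead addition by 2 h at 37 °C.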
G9a block: blocks human histone lysine methyltransferase G9a; G9a H3K9 monomethylation, AlphaScreen, 2 h; Potency, µM (titrated, usually from 102 µM), inactives show top-dose activity, negative = inhibition, hits mostly inhibitors; AID 504332; 8.8% of 350,000 active; Q96KQ7; further: potency means the concentration at half of the fitted maximal effect; on the % scale 0 is the no-effect control and ±100 the full control effect; nearly all actives have a fitted effect of over 75% in size
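Compounds were preincubated with 20 nM G9a for 15 min, after which biotinylated H3K9 peptide (500 nM) and SAM (20 uM) started a 2 h room-temperature reaction. Monomethylated product was quantified by antibody-based AlphaScreen chemiluminescence.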
* marks the source's active call; other numbers are inactive results; ? = inconclusive; nt = not tested or not shown; ! = not active in a repeat; [ ] = remark or other dose. Only some compounds are listed: those with a hit (about 10% of all), similar ones and a draw of the others. Unless noted, the call rests on the fitted dose curve; in most records, active means well fitted inhibition curve with a large enough effect; inconclusive means small, poorly fitted or top-dose-only effect; inactive means no such curve, though single readings can be large or run the other way.

SMILES	HP1b binding inh	JMJD2A Tudor inh	Six1-Eya2 inh	BAZ2B block	CtBP-E1A blk	G9a block
O=C(NNC(=S)Nc1ccccc1)c1cc(Br)ccc1Cl	2.7%	-23.6%	-13.4	-21.1%	-6.6	39.8µM*
C/C(=N\NC(=O)COc1ccc(C(C)(C)C)cc1)c1ccc(N2CCOCC2)cc1	27.6%	-19.6%	3.4	-23.5%	nt	10µM*
Cc1cc(C)cc(C(=O)NC(CC(N)=O)c2ccc(N3CCN(c4ccccn4)CC3)c([N+](=O)[O-])c2)c1 (centres undefined)	48.5%	-11.9%	4.2	-2.2%	5.2	79.4µM*
COC(=O)c1scc(-c2ccc(C)cc2)c1S(=O)(=O)Nc1ccc(NC(C)=O)cc1	-1.5%	-11.3%	nt	-14.5%	nt	14.2%[59 µM]
CCN(c1ccc(NS(=O)(=O)c2cc(Cl)ccc2Cl)cc1)C(C)C	?	50.1µM*	-26.9	35.5µM*	?	7.08µM*
CC(C)c1nc(SCC(=O)Nc2nccs2)c2ccccc2n1	-5.3%	?	3.3	-35.4%	-1.1	-12.1%
N#CC(c1ccccc1)c1ccc2c(C(F)(F)F)cc(C(F)(F)F)nc2n1 (centres undefined)	14.1µM*	44.7µM*	-75.4*	10µM*	-66.1*	10µM*
O=C1COc2ccc(C(=O)COC(=O)c3cc(S(=O)(=O)NCc4ccccc4)ccc3O)cc2N1	14.3%	-13.7%	1.9	-22.0%	5.0	?
COc1ccccc1CNCCCCCCNCCCCCCCCNCCCCCCNCc1ccccc1OC	nt	nt	nt	nt	nt	10µM*!
O=C(c1cccc(S(=O)(=O)N2CCCCC2)c1)N(CCc1ccccc1)Cc1ccccc1	45.5%	-3.4%	-2.7	1.6%	3.8	-33.9%
CC1CCN(S(=O)(=O)c2ccc(NC(=O)C3CC3)cc2)CC1	103.0%	-8.5%	2.3	-1.4%	3.1	19.1%
CN1Cc2sc(NC(=S)NC(=O)c3ccccc3)c(C#N)c2CC1(C)C	?	35.5µM*	-14.3	44.7µM*	-18.1	10µM*
COc1ccc(OC)c(/C=N/N2CCN(c3ccc(Cl)cc3)CC2)c1	19.0%	-20.5%	-2.9	-25.7%	nt	-49.9%[2.33 µM]
N#C[C@H]1[C@H](c2ccccc2)[C@](C#N)(C(=O)c2ccccc2)[C@@H]2C=Cc3ccccc3N21	nt	nt	nt	28.2µM*	nt	25.1µM*
Cc1ccc(-n2c(=O)c3c(c4cc(C)ccc4n3C)n(CC(=O)Nc3cc(C)cc(C)c3)c2=O)cc1	8.2%	7.6%	nt	-7.8%	nt	-7.7%[59 µM]
CS(=O)(=O)Cc1cccc(C(=O)NN(c2ccccc2)c2ccccc2)c1	14.2%	-20.4%	4.2	6.4%	13.5	13.5%[59 µM]
O=C(c1ccc(S(=O)(=O)N2CCC(c3nc4ccccc4[nH]3)CC2)cc1)N1CCOCC1	-12.2%	28.2µM*	1.0	?	-7.6	7.94µM*
Cc1cccc(NC(=O)C2CCN(c3nnc(-n4c(C)ccc4C)s3)CC2)c1C	58.1%	-14.4%	nt	-15.3%	nt	5.9%[59 µM]
CO/N=C(/C(=O)NC1C(=O)N2C(C(=O)O)=C(CSc3nc(=O)c(O)nn3C)CSC12)c1csc(N)n1 (centres undefined)	nt	nt	nt	nt	nt	1.4%[2.33 µM]
COc1ccccc1C(=O)NCC(=O)OCC(=O)N(CC(C)C)c1c(N)n(Cc2ccccc2)c(=O)[nH]c1=O	7.1%	-8.1%	2.6	6.3%	-12.8	56.2µM*
Cc1nc(COC(=O)c2ccc(CO)cc2)cs1	45.4%	-21.3%	2.0	3.9%	3.5	0.9%
CCCCNC(=S)Nc1cccc2cnccc12	2.8%	-6.2%	2.2	12.2%	-0.9	44.7µM*
COc1ccc(Cl)cc1NC(=O)C1(c2cccs2)CCOCC1	35.7%	-6.6%[11.4 µM]	4.8	nt	9.2	-27.4%
Cc1cccc2sc(N(CCCN(C)C)C(=O)c3nc4ccccc4s3)nc12	0.0%	-13.9%	2.0	-5.9%	-0.6	10µM*
COc1ccc(NC(=O)CN2C(=O)C(c3ccc(C(C)(C)C)cc3)=NC2(C)C)cc1Cl	37.2%	0.3%	nt	-0.8%	nt	4.7%[59 µM]
SMILES	HP1b binding inh	JMJD2A Tudor inh	Six1-Eya2 inh	BAZ2B block	CtBP-E1A blk	G9a block
COc1ccc2[nH]c(C(=O)O)c(CCNC(C)=O)c2c1	37.5%	-17.5%	0.9	-1.8%	5.1	6.3%
CCOc1cc(-c2ccc3c(c2)OCO3)cc(=[O+]CC)c2c(C)oc(C)c12	?	56.2µM*	nt	nt	nt	nt
O=c1cc(CN2CCN(Cc3ccccc3)CC2)c2ccc(O)c(O)c2o1	4.1%	?	-20.5	39.8µM*	0.0	35.5µM*
COc1ccc(CN(C)C(=O)CNC(=O)c2sc3ccccc3c2Cl)c(OC)c1OC	-16.7%	89.1µM*	-0.2	nt	-4.1	nt
CN(C)CCCN1c2ccccc2Sc2ccc3ccccc3c21	7.2%	-32.6%	2.4	nt	-4.8	nt
CC1CCN(S(=O)(=O)c2ccc(NC(=O)CN3CCOCC3)cc2)CC1	23.0%	-7.5%	1.6	-4.4%	-1.3	?
Cc1ccc2c(c1)C(c1ccc(F)cc1)N(C(=O)c1ccccc1Br)CC(=O)N2 (centres undefined)	38.6%	-23.2%	5.1	-21.6%	0.0	19.4%
N#CCCN(Cc1cccnc1)C(=S)NC(=O)c1ccco1	12.0%	22.4µM*	7.8	?	6.7	10µM*
CCOc1ccc(NC(=O)c2cccc(S(=O)(=O)Nc3c(C)n(C)n(-c4ccccc4)c3=O)c2)cc1	20.4%	-2.7%	-0.5	nt	4.3	nt
COc1ccc(/C=N/NC(C)(C)C)c(OC)c1	16.7%	-16.8%	-4.0	?	0.0	12.6µM*
O=c1[nH]c(CSc2nnc(COc3ccccc3)n2-c2ccccc2)nc2ccccc12	-18.0%	?	-4.1	2.9%	-16.4	4.47µM*
Cn1c(=O)oc2cc(S(=O)(=O)NCc3cccnc3)ccc21	3.3%	-4.6%	3.8	-4.8%	1.8	nt
COc1cc(/C=C2\CCC(C)C3=C(c4cc(OC)c(OC)c(OC)c4)C(C#N)=C(N)OC32)cc(OC)c1OC (centres undefined)	18.2%	-35.4%	-7.6	nt	2.6	nt
CCN(CC(=O)Nc1ccccc1OC)CC(=O)Nc1ccccc1C(F)(F)F	25.4%	-3.0%	-8.8	nt	-6.1	4.1%
O=C(c1cccc(F)c1)N1CCC2(CCCN(c3ccccn3)C2)CC1	nt	nt	nt	nt	nt	3.3%[12.7 µM]
CCC(CC)C(=O)Nc1nnc(-c2cccs2)s1	-12.8%	-12.2%	3.9	5.3%	4.2	15.8µM*
CC1=CC(c2ccccc2)n2nc(NS(=O)(=O)c3ccc(C)cc3)nc2N1 (centres undefined)	27.0%	-11.9%	-4.6	?	0.9	17.8µM*
Cc1nc2c(nnn2Cc2ccccc2)c(=O)[nH]1	?	8.91µM*	-8.9	nt	4.0	?
c1ccc(COc2ccc(-c3sc(Nc4ccccc4)n[n+]3-c3ccccc3)cc2)cc1	nt	nt	nt	44.7µM*	nt	22.4µM*
COc1ccc(OC)c(C(=O)NC(CC(N)=O)c2ccc(N3CCN(c4ccccc4)CC3)c([N+](=O)[O-])c2)c1 (centres undefined)	20.8%	?	0.9	-37.8%	-11.9	?
